Bioassay records deposited in PubChem by National Center for Advancing Translational Sciences (NCATS).
Rows were chosen to be rich in hits. Some 9.2% of all compounds tested hit in one or more screens of this group.
Rab9 promoter act: Rab9 promoter activation; Huh7 Rab9 promoter-luciferase reporter, luminescence, 24 h; Potency, µM (top dose mostly 9.22 µM), actives largely listed as activators; actives 2.8% (n = 320,000); also: nearly all actives have a fitted effect of over 60% in size
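Promoter activation is measured as luciferase luminescence in Huh7 cells stably transfected with a Rab9 promoter–luciferase construct, following 24 h compound exposure at 37 °C and 10 min reagent incubation at ambient temperature.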
ELG1 genotoxic: inducers of genotoxicity in HEK293T ELG1-luciferase cells | HEK293T ELG1-luciferase reporter, luminescence, 16 h | Potency, µM (top dose mostly 46 µM), most hits filed as activators | actives 1.3% (n = 330,000); also: nearly all actives have a fitted effect of over 60% in size
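Genotoxic stress is detected as increased luminescence from luciferase-tagged ELG1 in HEK293T cells, measured with ONE-Glo after a 16 hr treatment at 37 °C.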
ELG1 DNA repair: blocks ELG1-dependent DNA repair in HEK293T cells. Potency, µM (series often up to 46.1 µM), usual class: inhibitors. AID 504467. actives 2.3% (n = 330,000). HEK293T ELG1-luciferase reporter, luminescence, 16 h; DNA damage induced by 5-fluorouridine; also: nearly all actives have a fitted effect of over 55% in size
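Overnight (16 hr) co-exposure of 2,000 cells/well to 5-fluorouridine and compound at 37 °C preceded detection. Luciferase was quantified via ONE-Glo luminescence; loss of signal denotes inhibition.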
NPC1 promoter act: NPC1 promoter activation. actives 2.4% (n = 320,000). Huh7 NPC1 promoter luciferase reporter, 24 h. Potency, µM (highest dose often 9.22 µM), usual class: activators; also: nearly all actives have a fitted effect of over 60% in size
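Cells: Huh7 expressing luciferase under the NPC1 promoter, 1500/well. Seeded 2 h, compound added, incubated 24 h at 37 °C. Luciferase reagent, 10 min ambient, then luminescence.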
SMN2 splice enh: enhancers of SMN2 splice variant expression; HEK293 SMN2-luciferase splicing reporter, luminescence, 30-36 h; Potency, µM (highest dose often 46.1 µM), hits mostly activators; actives 2.8% (n = 210,000); AID 1458; also: nearly all actives have a fitted effect of over 55% in size
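qHTS luciferase splicing reporter: luminescence rises when SMN2 exon 7 is included in transfected HEK293 cells. Compound exposure lasted 30-36 h at 37C, with 4.5 mM final sodium butyrate as control, followed by a ONE-Glo read.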
FLuc modulator: counter-screen for miR-21 project: firefly luciferase inhibitors or activators. actives 6.9% (n = 360,000). Potency, µM (top dose mostly 57.5 µM), most hits filed as inhibitors. purified FLuc, Km substrates, luminescence inhibition. P08659; also: nearly all actives have a fitted effect of over 55% in size
Target sequence (P08659 whole entry, looked up): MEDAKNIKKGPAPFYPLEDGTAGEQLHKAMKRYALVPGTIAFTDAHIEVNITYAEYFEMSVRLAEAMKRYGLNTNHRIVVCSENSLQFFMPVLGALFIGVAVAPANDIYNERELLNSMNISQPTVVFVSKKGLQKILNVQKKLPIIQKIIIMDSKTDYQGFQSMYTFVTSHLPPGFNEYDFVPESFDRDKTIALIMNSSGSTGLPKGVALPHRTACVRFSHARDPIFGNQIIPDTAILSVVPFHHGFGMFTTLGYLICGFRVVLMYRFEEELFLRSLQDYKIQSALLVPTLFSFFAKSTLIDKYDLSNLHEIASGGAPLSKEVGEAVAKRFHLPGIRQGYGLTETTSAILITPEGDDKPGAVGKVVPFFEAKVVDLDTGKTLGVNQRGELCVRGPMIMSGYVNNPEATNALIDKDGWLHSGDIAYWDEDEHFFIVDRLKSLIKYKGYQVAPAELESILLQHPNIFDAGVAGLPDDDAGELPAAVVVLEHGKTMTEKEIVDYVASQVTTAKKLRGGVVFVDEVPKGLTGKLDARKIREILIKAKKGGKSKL
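Biochemical qHTS of compounds, final roughly 60 µM downward over six points, against 10 nM purified firefly luciferase using Km concentrations of substrates (10 uM D-luciferin, 10 uM ATP) in Tris acetate pH 7.5 buffer; luminescence output.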
Numbers stand for hits; . = inactive; ? = inconclusive; / = not tested or not shown; [ ] = another dose, or the depositor's remark. Calls follow the shape of the dose curve; as a rule, active = well fitted curve in the direction sought with a large enough effect; inconclusive = small, poorly fitted or top-dose-only effect, or another doubt; inactive = no such curve, though single readings can be large; an effect the other way counts as inactive or inconclusive.

SMILES | Rab9 promoter act | ELG1 genotoxic | ELG1 DNA repair | NPC1 promoter act | SMN2 splice enh | FLuc modulator
CC(C)(O)c1cc(=O)sc2nc3ccccc3n12 | 0.56µM | ? | ? | 3.5µM | 14µM | 9.5µM
O=C(Nc1ccn(Cc2ccc(Cl)cc2)n1)c1ccccc1 | 3.5µM | ? | ? | ? | 13µM | 11µM
CC(=O)N1CCN(c2ccc(NC(=O)c3ccc(Br)o3)cc2Cl)CC1 | . | . | ? | . | . | ?
Cc1ccc(OCCN2CCN(C(=O)CCC(=O)Nc3nnc(CC(C)C)s3)CC2)cc1 | . | . | 2.6µM | . | / | .
CCCNC(=O)c1cc(-c2ccc(Br)cc2)on1 | 2.2µM | ? | ? | 2.2µM | ? | ?
CCOc1cc(C(=O)NC2CC(C)(C)NC(C)(C)C2)cc(OCC)c1OCC | . | . | ? | . | / | .
COc1ccc(CCNC(=O)Cn2nnc(C(=O)Nc3ccc(Br)cc3)c2N)cc1OC | . | . | ? | . | / | 9.5µM
Nc1ccc2nn(-c3ccccc3)nc2c1 | 1.6µM | ? | ? | 1.6µM | / | 3.8µM
CC(=O)N1CCN(S(=O)(=O)c2ccc(S(=O)(=O)NC3CCCCC3)cc2)CC1 | . | . | . | . | / | .
c1ccc(-c2n[nH]c(-c3ccccn3)n2)nc1 | 2.8µM | 6.5µM | ? | 3.5µM | 11µM | 15µM
Cc1ccc(C(=O)Nc2cccc(N3C(=O)C4CCC(C)CC4C3=O)c2)cc1 (stereo unspecified) | . | . | . | . | / | 7.6µM
Cc1ccc(S(=O)(=O)NCC(=O)NCC(=O)OCC(=O)N2CC(=O)Nc3ccccc32)cc1C | . | . | . | . | . | .
c1ccc(OCCCc2nc(-c3ccccn3)no2)cc1 | .[1.84 µM] | 18µM | ? | ? | ? | ?
Cc1ccc(NC(=O)CSc2nc3c(c(=O)[nH]2)CCC3)c(C)c1 | . | . | . | . | / | .
CCCn1c(SCC(=O)Nc2sc(C)c(C)c2C#N)nnc1C(C)C | . | . | 20.6µM | . | / | .
CC(C)[C@H](NC(=O)NCCc1ccccc1)C(=O)O | . | . | ? | . | . | .
COc1cc(NC(=O)CCS(=O)(=O)c2ccc3c(c2)oc(=O)n3C)cc(OC)c1OC | . | . | ? | . | / | .
O=C(Nc1ccc(N2CCCC2)cc1)c1cc(Cl)ccc1Cl | . | . | . | . | / | .
Cn1c(=O)[nH]c(=O)c2c1nc(CN1CCN(c3ccccc3F)CC1)n2CCCc1ccccc1 | . | . | 6.5µM | . | ? | .
COc1ccc(C(=O)Nc2ccc3oc(-c4ccc(F)cc4Cl)nc3c2)cc1 | / | / | / | / | / | .
COc1cc2c(cc1OC)-c1cc(Nc3ccc(N(C)C)cc3)nc(=O)n1CC2 | . | ? | ? | . | / | 12µM
O=C(Cc1ccccc1)N/N=C/c1ccc2cccc(O)c2n1 | . | . | . | . | / | 19µM
C[C@@H]1CN([C@@H](C)CO)C(=O)c2cc(NC(=O)Nc3ccc(F)cc3)ccc2O[C@@H]1CN(C)Cc1ccc(Oc2ccccc2)cc1 | / | . | . | / | / | /
CCOc1ccc(S(=O)(=O)NCCC(=O)Nc2ccncc2)cc1 | . | . | . | . | / | .
O=C(C[n+]1cccc2ccccc21)c1ccc([N+](=O)[O-])cc1 | . | . | 20.6µM | . | . | .
SMILES | Rab9 promoter act | ELG1 genotoxic | ELG1 DNA repair | NPC1 promoter act | SMN2 splice enh | FLuc modulator
O=C(/C=C/c1ccccc1)NCCS(=O)(=O)N1CCN(c2ccccc2F)CC1 | . | . | . | . | / | .
O=C(CN1C(=O)COc2ccc(S(=O)(=O)N3CCOCC3)cc21)Nc1ccc(F)c(Cl)c1 | / | / | / | / | / | .
Cn1ncc(Br)c1C(=O)Nc1c(F)c(F)cc(F)c1F | . | . | ? | . | 25.1µM | .
CCN1CCN(c2ncnc3c2sc2nc(N4CCOCC4)c4c(c23)CCC4)CC1 | . | . | . | . | . | .
CC(C)(C)OC(=O)NCCCC[C@H](NC(=O)c1nc[nH]c1C(=O)N[C@@H](CCCCNC(=O)OC(C)(C)C)C(=O)OC(C)(C)C)C(=O)OC(C)(C)C | . | . | 9.2µM | . | / | .
O=C(CSc1nnc(-c2cccc(Cl)c2)o1)N1CCc2ccccc21 | / | / | / | / | . | .
O=C(CN(Cc1ccco1)C(=O)c1ccc(N2CCCC2=O)cc1)Nc1ccccc1C(F)(F)F | . | . | . | . | / | .
COC(=O)c1sc(-c2ccc(C(C)(C)C)cc2)cc1NC(=O)COCC(=O)O | . | . | . | . | / | 3.8µM
O=C(COc1ccc(Br)cc1Cl)NC(=O)NC1CCCC1 | ? | ? | ? | . | / | 9.53µM
Cc1ccc(NC(=O)Nc2ccc3c(c2)OCO3)c(Br)c1 | ? | 18µM | ? | ? | / | ?
COc1ccc(C(c2c(O)ccc3ccccc23)N2CCOCC2)c(OC)c1 (stereo unspecified) | . | ? | ? | . | ? | 12µM
CC(C)(C)c1cc(C(=O)N/N=C/c2ccco2)n[nH]1 | ? | . | ? | ? | ? | 13.5µM
O=C(CSc1ncnc2c1oc1ccccc12)c1cccs1 | 4µM | ? | ? | 2.8µM | . | ?
CC(=O)c1ccc(N2CCN(C(=O)/C=C/c3ccc4ccccc4n3)CC2)cc1 | . | . | . | . | . | ?
CC(C)n1c(/C=C/c2ccccc2)nc2ccccc21 | ? | ? | ? | ? | 11µM | 2.4µM
COc1ccc(Nc2oc(-c3ccc(COc4ccc(OC)cc4)o3)nc2C#N)cc1 | / | / | / | / | / | .
COc1cc(/C=C/C(=O)OCC(=O)c2c(N)n(C)c(=O)n(C)c2=O)ccc1OCC#N | . | . | . | . | . | .
O=C(COc1ccccc1)N1CCCCCCC1 | . | . | . | . | / | .
CCOC(=O)c1cccc(Nc2nc(C)cc(C)n2)c1 | 4.5µM | . | ? | ? | ? | ?
O=C(CSc1ncnc2sc3c(c12)CCCC3)N1CCC(c2noc3ccc(F)cc23)CC1 | . | . | . | . | . | .
O=C(Nc1cccc(N2C(=O)C3CCCCC3C2=O)c1)c1ccccc1 (stereo unspecified) | . | . | . | . | / | 19µM
CN(Cc1ccccc1)C(=O)C1CCN(S(=O)(=O)c2ccc3nc4c(c(C(=O)O)c3c2)CCCC4)CC1 | . | . | . | . | . | .
CNC(=O)c1c(NC(=O)C2=COCCO2)sc(C)c1C | . | . | . | . | / | .
COc1cccc(/C=C2\SC(=S)N(CCC(=O)Nc3ccc(O)cc3)C2=O)c1 | . | ? | ? | . | / | ?
COCCN(C(=O)CSc1nnc(-c2ccc(C(C)(C)C)cc2)n1N)c1c(N)n(CC(C)C)c(=O)[nH]c1=O | . | . | ? | . | / | ?
SMILES | Rab9 promoter act | ELG1 genotoxic | ELG1 DNA repair | NPC1 promoter act | SMN2 splice enh | FLuc modulator
COc1cc(C(C)=O)ccc1O | . | . | . | . | / | .
O=C1NN(c2ccccc2)C(=O)/C1=C\c1ccccc1OCC(=O)N1CCOCC1 | . | . | . | . | . | ?
O=C(/C=C/c1cccs1)NCc1ccc2c(c1)OCO2 | . | . | ? | . | / | ?
Cc1cccc(NNC(=O)C(=O)NNc2cccc(C)c2)c1 | . | . | 6.5µM | . | / | .
COc1ccc(OC)c2c(N3CCN(C)CC3)cc(C(F)(F)F)nc12 | . | . | . | . | . | .
CCN(CC)S(=O)(=O)c1ccc(N2CCOCC2)c(NC(=O)c2cc(Cl)c3c(c2)OCO3)c1 | / | . | 8.2µM | / | / | /
Cc1ccc(/C=C/C2=NN(C)C(=O)CC2)cc1 | 0.89µM | ? | ? | 3.5µM | 11µM | 6.7µM
COC(=O)c1ccc2c(c1)S(=O)(=O)NC(=NCc1ccco1)S2 | . | . | . | . | . | .
CC(C)OC(=O)CSc1nnc(C2CCCCC2)n1N | . | . | ? | . | / | .
COc1cccc(CNC(=O)CCS(=O)(=O)c2ccc3c(c2)NC(=O)CO3)c1 | . | . | ? | . | / | .
